Measurements: PubChem BioAssay (NCATS)
Records with an inconclusive call do not appear. Activity calls are given as the source filed them. The call rests on the fitted dose curve; in most records, active means well fitted curve in the direction sought with a large enough effect; inconclusive means small, poorly fitted or top-dose-only effect, or another doubt; inactive means no such curve, though single readings can be large; an effect the other way counts as inactive or inconclusive.

Key:
[1] = system: NIH3T3; assay: qHTS assay to identify novel small-molecules to repurpose for Merkel cell carcinoma treatment (AID 1296009); conditions: MCC and control cell lines, CellTiter-Glo viability, 72 h; at 44.8 µM (top of the series) unless noted; further: nearly all actives have a fitted effect of over 60% in size
Summary of the method: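 After compound transfer in DMSO, plates were kept 72 hr at 37 degree celsius. Luminescent ATP signal from CellTiter-Glo served as viability measure, normalized against DMSO and no-cell controls.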

[2] = system: C33A; assay: Primary qHTS to identify gynecologic anti-cancer compounds using libraries of approved drugs and bioactive compounds (AID 1345084); conditions: Gynecologic cancer cell panel viability, ATPlite luminescence, 48 h; series mostly up to 57.5 µM; further: on the % scale 0 is the no-effect control and ±100 the full control effect; nearly all actives have a fitted effect of over 55% in size
Summary of the method: (§1)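 ATP-based viability (ATPlite), 1,000 cells/well, 16 h pre-incubation, 48 h compound at 37 C, 5% CO2, 15 min RT before read.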

[3] = system: CAOV3; assay: as above; conditions: Gynecologic cancer cell panel viability, ATPlite luminescence, 48 h; series mostly up to 57.5 µM
Summary of the method: as §1

[4] = system: CASKI; assay: as above; conditions: Gynecologic cancer cell panel viability, ATPlite luminescence, 48 h; series mostly up to 57.5 µM
Summary of the method: as §1

[5] = system: Es-2; assay: as above; conditions: Gynecologic cancer cell panel viability, ATPlite luminescence, 48 h; series mostly up to 57.5 µM
Summary of the method: as §1

[6] = system: HeLa; assay: as above; conditions: Gynecologic cancer cell panel viability, ATPlite luminescence, 48 h; series mostly up to 57.5 µM
Summary of the method: as §1

[7] = system: Hek293T; assay: as above; conditions: Gynecologic cancer cell panel viability, ATPlite luminescence, 48 h, control line for the selectivity index; series mostly up to 57.5 µM
Summary of the method: as §1

[8] = system: JEG-3; assay: as above; conditions: Gynecologic cancer cell panel viability, ATPlite luminescence, 48 h; series mostly up to 57.5 µM
Summary of the method: as §1

C=C[C@H]1[C@H](O[C@@H]2O[C@H](CO)[C@@H](O)[C@H](O)[C@H]2O)OC=C2C(=O)OCC[C@]21O
inactive: outcome [1] | Potency [2] | Potency [3] | Potency [4] | Potency [5] | Potency [6] | Potency [7] | Potency [8]

O=C(O[C@H]1[C@@H]2C=CO[C@@H](O[C@@H]3O[C@H](CO)[C@@H](O)[C@H](O)[C@H]3O)[C@@H]2[C@@]2(CO)O[C@@H]12)c1ccc(O)cc1
inactive: outcome [1] inactive [at 17.4 µM] | Potency [2] | Potency [3] | Potency [4] | Potency [5] | Potency [6] | Potency [7] | Potency [8]

CC1(CO)CC[C@]2(C(=O)O[C@@H]3O[C@H](CO)[C@@H](O)[C@H](O)[C@H]3O)CC[C@]3(C)C(=CCC4[C@@]5(C)CC[C@H](O[C@@H]6O[C@H](C(=O)O)[C@@H](O)[C@H](O)[C@H]6O)C(C)(C)C5CC[C@]43C)C2C1 (stereo partly specified)
inactive: outcome [1] inactive [at 9.27 µM] | activity change, negative = cytotoxicity [2] 12.6% [at 11.6 µM] | activity change, negative = cytotoxicity [3] 12.9% [at 11.6 µM] | activity change, negative = cytotoxicity [4] -3.81% [at 11.6 µM] | activity change, negative = cytotoxicity [5] 8.61% [at 11.6 µM] | activity change, negative = cytotoxicity [6] 8.66% [at 11.6 µM] | activity change, negative = cytotoxicity [7] 11.3% [at 11.6 µM] | activity change, negative = cytotoxicity [8] 10.8% [at 11.6 µM]

CCn1c2ccccc2c2cc(CNC)ccc21
inactive: outcome [1] | Potency [2] | Potency [3] | Potency [4] | Potency [5] | Potency [6] | Potency [7] | Potency [8]

CC12CC34C=CC(=O)C(C)(CCC(=O)O)C3C(CC1C4)O2 (stereo unspecified)
inactive: outcome [1] | Potency [2] | Potency [3] | Potency [4] | Potency [5] | Potency [6] | Potency [7] | Potency [8]

Nc1nonc1C(=Nc1ccc(F)c(Cl)c1)NO
inactive: outcome [1] | Potency [2] | Potency [3] | Potency [4] | Potency [5] | Potency [6] | Potency [7] | Potency [8]

C/C=C(\C)C(=O)O[C@@H](C)[C@H]1CC[C@]2(O)C3CCC4C[C@@H](OC5CC(OC)C(OC6CC(OC)C(OC7CC(OC)C(OC8OC(C)C(OC9OC(CO)C(O)C(O)C9O)C(OC)C8O)C(C)O7)C(C)O6)C(C)O5)CC[C@]4(C)C3[C@H](O)[C@@H](O)[C@]12C (stereo partly specified)
inactive: outcome [1] inactive [at 9.27 µM] | activity change, negative = cytotoxicity [2] 19.4% [at 6.55 µM] | activity change, negative = cytotoxicity [3] 3.47% [at 6.55 µM] | activity change, negative = cytotoxicity [4] -2.65% [at 6.55 µM] | activity change, negative = cytotoxicity [5] 10.2% [at 6.55 µM] | activity change, negative = cytotoxicity [6] 3.49% [at 6.55 µM] | activity change, negative = cytotoxicity [7] 1.78% [at 6.55 µM] | activity change, negative = cytotoxicity [8] -1.08% [at 6.55 µM]

C[C@@H]1O[C@@H](O[C@@H]2[C@@H](O)[C@H](O[C@@H]3[C@@H](O)[C@@H](O)[C@H](O[C@H]4[C@H](OC(=O)[C@]56CCC(C)(C)C[C@H]5C5=CCC7[C@@]8(C)C[C@H](O)[C@H](O[C@@H]9O[C@@H](C)[C@H](O)[C@@H](O)[C@H]9O)[C@@](C)(CO)C8CC[C@@]7(C)[C@]5(C)C[C@H]6O)O[C@H](C)[C@H](O)[C@@H]4O)O[C@H]3C)OC[C@H]2O)[C@H](O)[C@H](O)[C@H]1O (stereo partly specified)
inactive: outcome [1] inactive [at 9.27 µM] | activity change, negative = cytotoxicity [2] 1.27% [at 6.55 µM] | activity change, negative = cytotoxicity [3] 7.84% [at 6.55 µM] | activity change, negative = cytotoxicity [4] 0.934% [at 6.55 µM] | activity change, negative = cytotoxicity [5] -4.41% [at 6.55 µM] | activity change, negative = cytotoxicity [6] 3.33% [at 6.55 µM] | activity change, negative = cytotoxicity [7] 5.23% [at 6.55 µM] | activity change, negative = cytotoxicity [8] 1.34% [at 6.55 µM]

C=C1[C@@H]2CC[C@@]3(C)[C@H](c4ccoc4)OC(=O)C[C@]13O[C@H]1CC(=O)C(C)(C)[C@H](CC(=O)OC)[C@]12C
inactive: outcome [1] inactive [at 17.4 µM] | Potency [2] | Potency [3] | Potency [4] | Potency [5] | Potency [6] | Potency [7] | Potency [8]

Cn1c(=O)cc(N2CCCC(N)C2)n(Cc2ccccc2C#N)c1=O (stereo unspecified)
inactive: outcome [1] | Potency [2] | Potency [3] | Potency [4] | Potency [5] | Potency [6] | Potency [7] | Potency [8]

CC(C)=CCc1ccc(Oc2c(O)cc(C)cc2CO)c(C(=O)O)c1O
inactive: outcome [1] | Potency [2] | Potency [3] | Potency [4] | Potency [5] | Potency [6] | Potency [7] | Potency [8]

COC(=O)c1cc(CN2CCN(C(=N)N)CC2)cc(C(=O)N2CCN(C(=O)c3ccc(C(=N)N)cc3)CC2)c1
inactive: outcome [1] | Potency [2] | Potency [3] | Potency [4] | Potency [5] | Potency [6] | Potency [7] | Potency [8]

CN1C(=O)N[C@@H](Cc2c[nH]c3c(Cl)cccc23)C1=O
inactive: outcome [1] | Potency [2] | Potency [3] | Potency [4] | Potency [5] | Potency [6] | Potency [7] | Potency [8]

CC1CCC2(C(=O)OC3OC(COC4OC(CO)C(O)C(O)C4O)C(O)C(O)C3O)CCC3(C)C(=CCC4C5(C)CCC(O)C(C)(C(=O)O)C5CCC43C)C2C1(C)O (stereo unspecified)
inactive: outcome [1] inactive [at 9.27 µM] | activity change, negative = cytotoxicity [2] -3.16% [at 11.6 µM] | activity change, negative = cytotoxicity [3] 16.9% [at 11.6 µM] | activity change, negative = cytotoxicity [4] 8.05% [at 11.6 µM] | activity change, negative = cytotoxicity [5] 5.49% [at 11.6 µM] | activity change, negative = cytotoxicity [6] -4.94% [at 11.6 µM] | activity change, negative = cytotoxicity [7] 2.24% [at 11.6 µM] | activity change, negative = cytotoxicity [8] 10.5% [at 11.6 µM]

C=CC(C)(C)C1(CC2NC(=O)C3CCCN3C2=O)C(=O)Nc2cc3c(cc21)C=CC(C)(C)O3 (stereo unspecified)
inactive: outcome [1] inactive [at 17.4 µM] | Potency [2] | Potency [3] | Potency [4] | Potency [5] | Potency [6] | Potency [7] | Potency [8]

COc1ccc([C@H]2Cc3cccc(O)c3C(=O)O2)cc1
inactive: outcome [1] | Potency [2] | Potency [3] | Potency [4] | Potency [5] | Potency [6] | Potency [7] | Potency [8]

O=C(O[C@H]1[C@@H]2C=CO[C@@H](O[C@@H]3O[C@H](CO)[C@@H](O)[C@H](O)[C@H]3O)[C@@H]2[C@@]2(CO)O[C@@H]12)c1ccc(O)c(O)c1
inactive: outcome [1] inactive [at 17.4 µM] | Potency [2] | Potency [3] | Potency [4] | Potency [5] | Potency [6] | Potency [7] | Potency [8]
